These results are taken from PubChem BioAssay (NCI).

Compounds without any hit were thinned out: in the full panel of roughly 83,000, 20% have a hit.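 Negative percent growth values reflect cell death: -40 means 40% of the cells present at the start died, and -100 means all died.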 A number with no mark means an inactive call. Activity calls are given as the source filed them. The calls were made as follows: active = growth percent below 10; inactive = the rest.

Common to all, as to assay: NCI-60 one-dose screen, 48 h (100 = growth as untreated, 0 = no growth, -100 = all killed)
Holding throughout (conditions): 10 µM unless noted

Assay [1] has as its system HCT-15 colon.
The subject of assay [2] is HT29 colon.
Assay [3] relates to SNB-75 CNS.
Assay [4] relates to SNB-19 CNS.
The subject of assay [5] is U251 CNS.
In assay [6] the test system is PC-3 prostate.
Assay [7] has as its system SK-MEL-5 melanoma.
Assay [8] concerns UACC-62 melanoma.
Assay [9] has as its system LOX IMVI melanoma.
Assay [10] deals with SK-MEL-28 melanoma.
The subject of assay [11] is SK-MEL-2 melanoma.
Assay [12] deals with EKVX NSCLC.
The subject of assay [13] is SN12C renal.
Assay [14] has as its system UO-31 renal.
The test system of assay [15] is TK-10 renal.
The subject of assay [16] is ACHN renal.
The subject of assay [17] is CAKI-1 renal.
Assay [18] relates to A498 renal.
For assay [19], the system named is CCRF-CEM leukemia.
The test system of assay [20] is MOLT-4 leukemia.

In the case of `COCCn1cc(-c2nc(-c3c[nH]c4ncccc34)cs2)c2ccccc21`, the growth in assay [1] was 20.3%; in assay [2], 50.2%; in assay [3], 47.2%; in assay [4] it was 88.6%; in assay [5], 72%; in assay [6] it was 33.2%. Further, the growth in assay [7] was 34.3%; in assay [8], 64.4%; in assay [9], 66.9%; in assay [10] it was 89.4%; in [11] it was 77.5%; in assay [12] it was 16.4%. Moreover, the growth in assay [13] is 77.8%; in assay [14] it was 41%; in assay [15], 36.2%; in [16], 67.6%; in assay [17] it was 62.7%; in assay [18], 44.7%. In addition, the values for the growth in [19] and in assay [20] were 56.6% and 48.7%, respectively.

`C#Cc1cccc(NC(=O)C2CCCCN2C(=O)CCl)c1` (stereo not given): the growth in assay [1] is -54.7% [8.25 µM] (active); in assay [2], -52.5% [8.25 µM] (active); in [3], -5.47% [8.25 µM] (active); in assay [4], 20.1% [8.25 µM]; in [5] it was -62.2% [8.25 µM] (active); in [6] it was -7.93% [8.25 µM] (active). The growth in assay [7] was -81.7% [8.25 µM] (active); in assay [8], -84.8% [8.25 µM] (active); in assay [9] it was -74.6% [8.25 µM] (active); in [10] it was 2% [8.25 µM] (active); in assay [11], -51.7% [8.25 µM] (active); in [12], 19.6% [8.25 µM]. The growth is -92.3% [8.25 µM] (active) in assay [13]; -97.3% [8.25 µM] (active) in [14]; 9.36% [8.25 µM] (active) in [15]; -97.3% [8.25 µM] (active) in assay [16]; -95.5% [8.25 µM] (active) in [17]; 58.5% [8.25 µM] in assay [18]. Moreover, the figures for the growth in assay [19] and in [20] were -11.9% [8.25 µM] (active) and -13.7% [8.25 µM] (active), respectively.

As for `CCn1cc(C(=O)N/N=C/c2ccccc2)c(=O)c2cc(F)c(N3CCNC(C)C3)c(F)c21` (stereo not given), the growth in assay [1] is -86.5% (active); in assay [2], -92% (active); in assay [3], 92.8%; in assay [4], 18.9%; in [5], -92.3% (active); in assay [6], 48.9%. For the same compound, the growth was 11.9% in [7]; -27.9% (active) in assay [8]; -87.3% (active) in assay [9]; -78.8% (active) in assay [10]; 93.4% in assay [11]; 34.3% in [12]. The growth was 61.7% in assay [13]; 47.5% in assay [14]; 82.7% in assay [15]; 56.8% in assay [16]; 45.8% in assay [17]; 99.6% in assay [18]. Moreover, the results for the growth in assay [19] and in [20] were -52.1% (active) and -24.5% (active), respectively.

`CC(C)(C)c1ccc(C(=O)N/N=C/c2ccc(O)cc2O)cc1`: the growth in assay [1] was 14.1%; in assay [2], 26.4%; in [3], 37.6%; in [4], 28.4%; in [5], 19.6%; in assay [6], 34.9%. The growth is -46.1% (active) in assay [7]; 4.25% (active) in assay [8]; 2.62% (active) in assay [9]; 27.8% in [10]; 38.3% in assay [11]; 21.5% in [12]. The growth was 23.3% in assay [13]; 12.2% in assay [14]; 40.1% in [15]; 15.2% in [16]; 15% in [17]; 13.6% in assay [18]. Also, the values for the growth in assay [19] and in assay [20] were 9.83% (active) and 13.3%, respectively.

In the case of `C=CCN=c1sc(-c2ccc3ccccc3c2)cn1NC(=O)c1cc2ccc1CCc1ccc(cc1)CC2`, the growth in [1] was 49.5%; in [2], 30.1%; in assay [3], 53.3%; in [4], 66.8%; in assay [5], 53.9%; in assay [6] it was 37.8%. The growth was -10.1% (active) in assay [7]; 52.7% in assay [8]; 59.9% in assay [9]; 72.2% in assay [10]; 85.6% in [11]; 58.2% in assay [12]. Besides, the growth in assay [13] is 74.3%; in assay [14], 42.3%; in [15] it was 79.7%; in assay [16] it was 72.3%; in [17] it was 60.9%; in assay [18], 62.7%. Also, the growth in assay [19] was 41.2%; in assay [20], 45.3%.

Turning to `N[C@@H]1CCC[C@H]1NCCCCN1C(=O)c2cccc3cc([N+](=O)[O-])cc(c23)C1=O`, the growth in assay [1] is 59.9%; in assay [2] it was 14.3%; in assay [3] it was 38.1%; in assay [4], 39.1%; in [5] it was 33.7%; in assay [6], 39%. Further, the growth in [7] is 62.4%; in assay [8], 66.3%; in [9] it was 14.9%; in [10], 85.7%; in assay [11], 78.2%; in assay [12], 61.5%. Also, the growth in [13] is 27.4%; in assay [14], 61.9%; in assay [15], 44.1%; in assay [16], 13.3%; in [17], 97.7%; in assay [18] it was 52.8%. For the same compound, the growth in assay [19] was 1.99% (active); in assay [20], -3.36% (active).

On to `CCN1C2CCC1/C(=C\c1ccccc1)C(=O)/C2=C/c1ccccc1`, for which the growth in assay [1] was 38.5%; in assay [2], 42.3%; in assay [3], 50.6%; in assay [4] it was 65.5%; in assay [5], 24.5%; in assay [6], 47.7%. Also, the growth is 56.6% in assay [7]; 40.1% in [8]; 25.2% in assay [9]; 77.1% in assay [10]; 54.9% in assay [11]; 71.4% in assay [12]. In addition, the growth is 55.4% in [13]; 61.1% in assay [14]; 84.6% in [15]; 57.7% in [16]; 81.8% in assay [17]; 66.1% in [18]. The growth in assay [19] is 28.1%; in assay [20], 31%.

Regarding `CC1=C(Cl)C(=O)c2cc(C)ccc2C1=O`, the growth was 100% in assay [1]; 103% in [2]; 88.9% in [3]; 106% in assay [4]; 96.2% in assay [5]; 89.6% in [6]. Moreover, the growth in assay [7] is 101%; in assay [8], 96%; in assay [9], 100%; in assay [10], 94.9%; in assay [11], 99.9%; in assay [12], 94.2%. The growth in assay [13] is 93.7%; in assay [14], 73.3%; in assay [15], 108%; in assay [16], 96.9%; in [17], 86.7%; in [18], 97.2%. For the same compound, the results for the growth in assay [19] and in assay [20] were 102% and 98.1%, respectively.
